From the supplement of paper PMC8285479
Counter-ions that a name gives are not always drawn. ± gives the standard deviation of the averaged measurements. Over roughly 1,900 compounds, “normalised cell viability (NPI; 0 = phenylarsine oxide control, 1 = DMSO control)” has its median near 1; the lowest 2% begin near 0.039. The list comes from a sample in which the lowest values are over-represented; it also holds similar structures and randomly drawn compounds.

Tested on: NCI-H1944
Assay: normalised cell viability (NPI; 0 = phenylarsine oxide control, 1 = DMSO control) (fraction of DMSO control); NCI-H1944 is a non-small cell lung cancer line; higher = more viable cells (less compound toxicity)
Conditions: 6 days
[1] = glucocorticoid arm: hydrocortisone 2.75 uM co-treatment, compound 1 µM
[2] = glucocorticoid arm: hydrocortisone 2.75 uM co-treatment, compound 5 µM
[3] = glucocorticoid arm: hydrocortisone 2.75 uM pre-treated 2 days and continued, compound 1 µM
[4] = glucocorticoid arm: hydrocortisone 2.75 uM pre-treated 2 days and continued, compound 5 µM
[5] = glucocorticoid arm: vehicle, compound 1 µM
[6] = glucocorticoid arm: vehicle, compound 5 µM
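Note: CTB read-out in 384-well plates, triplicate wells, NPI normalised per plate against 1 µM phenylarsine oxide (0) and 0.1% DMSO (1) controls.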

Compound | normalised cell viability [1] | normalised cell viability [2] | normalised cell viability [3] | normalised cell viability [4] | normalised cell viability [5] | normalised cell viability [6]
CN1CCN(C2Cc3ccccc3Sc3ccc(Cl)cc32)CC1 (racemic) [(±)-Octoclothepin maleate] | 1.01 ± 0.011 | 0.9477 ± 0.0045 | 1.01 ± 0.015 | 1.05 ± 0.087 | 1 ± 0.0095 | 1 ± 0.011
[N-]=[N+]=Nc1ccc(C(=O)CSC[C@H](NC(=O)CC[C@H](N)C(=O)O)C(=O)NCC(=O)O)cc1 [S-(p-Azidophenacyl)glutathione] | 1.017 ± 0.0058 | 0.814 ± 0.0099 | 0.9947 ± 0.0067 | 1 ± 0.021 | 0.988 ± 0.014 | 0.517 ± 0.38
COCC[n+]1c2c(n(Cc3cnccn3)c1C)C(=O)c1ccccc1C2=O | 0.00685 ± 0.0014 | 0.00188 ± 0.0012 | 0.00552 ± 0.0012 | 0.0024 ± 0.00039 | 0.00736 ± 0.00083 | 0.00199 ± 0.00048
OC[C@H]1O[C@@H](n2cnc3c(Nc4ccccc4)ncnc32)[C@H](O)[C@@H]1O [N6-Phenyladenosine] | 1 ± 0.014 | 1.01 ± 0.011 | 1.02 ± 0.022 | 1.013 ± 0.0058 | 1.01 ± 0.01 | 1.002 ± 0.0076
COc1[nH]c2ccc(F)cc2c1C(=O)OCC1CCN(CCNS(C)(=O)=O)CC1.NS(=O)(=O)O | 1.023 ± 0.0058 | 0.955 ± 0.011 | 1.017 ± 0.0058 | 0.989 ± 0.021 | 0.9993 ± 0.0011 | 1.007 ± 0.0058
O=C(/C=C/c1ccc(CN(CCO)CCc2c[nH]c3ccccc23)cc1)NO [LAQ824 (Dacinostat)] | 0.00706 ± 0.0016 | -0.000483 ± 0.0039 | 0.0151 ± 0.00085 | 0.00158 ± 0.00078 | 0.0063 ± 0.00096 | -0.000399 ± 0.00047
CN(C)Cc1ccc(S(=O)(=O)n2ccc(/C=C/C(=O)NO)c2)cc1 [Resminostat] | 0.941 ± 0.011 | 0.92 ± 0.018 | 0.961 ± 0.011 | 1.023 ± 0.0058 | 1.001 ± 0.0081 | 0.214 ± 0.026
N[C@@H](Cc1c[nH]c2ccccc12)C(=O)O [L-Tryptophan] | 1.01 | 1.027 ± 0.0058 | 1.03 ± 0.032 | 1.033 ± 0.0058 | 0.999 ± 0.001 | 1.003 ± 0.0058
Ic1ccc(N2CCN(Cc3c[nH]c4ncccc34)CC2)cc1 [L-750,667 trihydrochloride] | 0.969 ± 0.003 | 0.883 ± 0.014 | 0.99 ± 0.0044 | 0.999 ± 0.087 | 0.988 ± 0.011 | 0.998 ± 0.019
CC1CCN=C(N)S1 (racemic) [(±)-AMT hydrochloride] | 0.982 ± 0.015 | 0.968 ± 0.015 | 0.9923 ± 0.0067 | 0.975 ± 0.0071 | 0.9907 ± 0.0095 | 0.9677 ± 0.0046
OCc1ccc(-c2ccc(-c3ccc(CO)s3)o2)s1 | 0.979 ± 0.0061 | 0.0751 ± 0.0071 | 1.017 ± 0.0058 | 0.358 ± 0.022 | 0.621 ± 0.045 | 0.0128 ± 0.0026
CCc1ccc(/C=C2/SC(=S)NC2=O)cc1 | 1.01 ± 0.017 | 1.06 ± 0.011 | 1.04 | 1.04 ± 0.021 | 1.007 ± 0.0058 | 1.013 ± 0.0058
COC(=O)C(N)Cc1ccc(Cl)cc1 (racemic) [DL-p-Chlorophenylalanine methyl ester hydrochloride] | 1.02 ± 0.01 | 1.02 ± 0.015 | 1.017 ± 0.0058 | 1.02 ± 0.014 | 1.006 ± 0.0069 | 1.017 ± 0.0058
NC[C@@H]1O[C@H](C23CC4CC(CC(C4)C2)C3)Cc2c1ccc(O)c2O | 1.01 ± 0.012 | 0.0562 ± 0.02 | 1.01 ± 0.011 | 0.996 ± 0.077 | 1.01 ± 0.011 | 0.0119 ± 0.0027
CCCCCCCCCCCCCCCC(=O)OC(CC(=O)O)C[N+](C)(C)C (racemic) [Palmitoyl-DL-Carnitine chloride] | 1.02 ± 0.011 | 0.975 ± 0.014 | 1.013 ± 0.0058 | 0.863 ± 0.28 | 1.007 ± 0.0058 | 1.02 ± 0.02
CC(/C=C/C(=O)NO)=C\[C@@H](C)C(=O)c1ccc(N(C)C)cc1 [Trichostatin A] | 2.17e-05 ± 0.00056 | 0.000584 ± 0.0001 | 0.00474 ± 0.0016 | 0.00101 ± 0.0013 | -0.000312 ± 0.00084 | 0.000187 ± 0.00072
CC(C=CC(=O)NO)=CC(C)C(=O)c1ccc(N(C)C)cc1 (centres undefined) [Trichostatin A (TSA)] | 0.0292 ± 0.0042 | -0.000733 ± 0.0048 | 0.937 ± 0.098 | 0.00269 ± 0.00055 | 0.00709 ± 0.0011 | 8.2e-05 ± 0.00089
Cc1ccc(C(=O)c2cc(/C=C/C(=O)NO)n(C)c2)cc1 | 1 ± 0.022 | 1.02 ± 0.02 | 1 ± 0.021 | 1.02 ± 0.017 | 0.9928 ± 0.0048 | 0.995 ± 0.022
CN1CCC[C@@H]1c1cccnc1.Cc1ccc(C(=O)O[C@H](C(=O)O)[C@@H](OC(=O)c2ccc(C)cc2)C(=O)O)cc1 [(+)-Nicotine (+)-di-p-toluoyl tartrate] | 1.03 ± 0.015 | 1.02 ± 0.016 | 1.03 ± 0.01 | 1.03 ± 0.021 | 1.027 ± 0.0058 | 1.03 ± 0.015
CC1CN(S(=O)(=O)c2cccc3cnccc23)CCN1 (centres undefined) | 0.9777 ± 0.0078 | 0.966 ± 0.025 | 0.9933 ± 0.0051 | 1.01 ± 0.091 | 0.9757 ± 0.0074 | 0.9753 ± 0.0076
Oc1cc2c(c(Cl)c1O)CCNCC2c1ccccc1 (racemic) [(±)-6-Chloro-PB hydrobromide] | 1.007 ± 0.0058 | 1.04 ± 0.023 | 1.03 ± 0.015 | 1.05 ± 0.01 | 1.02 ± 0.01 | 1.02
O=C(c1ccc2c(c1)OCCO2)N1CCCCC1 | 1.005 ± 0.0092 | 1 ± 0.017 | 1.01 | 1 ± 0.017 | 0.9913 ± 0.0096 | 0.9947 ± 0.0021
O=C1O/C(=C/Br)CCC1c1cccc2ccccc12 (centres undefined) [Bromoenol lactone] | 1.02 | 1.02 ± 0.026 | 1.01 ± 0.01 | 1.02 | 0.998 ± 0.013 | 1.01
CCOC(=O)C1=CN(Cc2ccccc2)C=C(C(=O)OCC)C1c1ccccc1 | 0.995 ± 0.018 | 1.01 ± 0.026 | 1 ± 0.019 | 1.01 ± 0.021 | 0.993 ± 0.0059 | 1.003 ± 0.01
O=C(O)c1cc(O)c2ccc(Cl)cc2n1 [7-Chlorokynurenic acid] | 1.002 ± 0.0069 | 0.974 ± 0.0072 | 1.01 ± 0.015 | 0.9873 ± 0.0046 | 1.01 ± 0.01 | 0.997 ± 0.0036
N=C(N)NCCCCN [Agmatine sulfate] | 1.017 ± 0.0058 | 1 ± 0.025 | 1.003 ± 0.0058 | 1 ± 0.025 | 0.986 ± 0.012 | 0.997 ± 0.011
CC(C)C[C@H](NC(=O)[C@H](Cc1ccccc1)NC(=O)c1cnccn1)B(O)O [Bortezomib] | 0.281 ± 0.011 | 0.0356 ± 0.0084 | 0.669 ± 0.035 | 0.28 ± 0.054 | 0.00407 ± 0.00064 | 0.00157 ± 0.00063
CC(C)C[C@H](NC(=O)[C@@H](O)[C@H](N)Cc1ccccc1)C(=O)O [Bestatin hydrochloride] | 0.996 ± 0.0046 | 1.02 ± 0.011 | 0.989 ± 0.01 | 1.02 ± 0.033 | 0.979 ± 0.012 | 0.9903 ± 0.0015
CC(C)C[C@H](NC(=O)[C@H](Cc1ccccc1)NC(=O)c1cnccn1)B(O)O [Bortezomib (Velcade)] | 0.352 ± 0.024 | 0.0578 ± 0.0037 | 0.677 ± 0.016 | 0.351 ± 0.042 | 0.00826 ± 0.0011 | 0.000986 ± 0.0007
